The record followed here is PMC5869772, “Quantitative profiling of BATF family proteins/JUNB/IRF hetero-trimers using Spec-seq”.

This assay addresses T1, BATF3;JUNB (human;human, UniProt Q9NR55;P17275 1-127;148-347, |).
T1 sequence 1: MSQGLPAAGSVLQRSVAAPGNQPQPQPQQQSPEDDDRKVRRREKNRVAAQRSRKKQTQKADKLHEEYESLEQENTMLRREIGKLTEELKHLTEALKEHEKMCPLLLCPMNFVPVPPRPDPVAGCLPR
T1 sequence 2: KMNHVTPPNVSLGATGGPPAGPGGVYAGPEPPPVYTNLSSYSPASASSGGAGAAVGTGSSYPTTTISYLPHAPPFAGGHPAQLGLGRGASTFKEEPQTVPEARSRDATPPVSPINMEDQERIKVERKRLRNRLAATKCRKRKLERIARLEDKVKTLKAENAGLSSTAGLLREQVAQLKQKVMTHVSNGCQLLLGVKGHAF
The assay can be described thus: Spec-seq (EMSA and sequencing of bound and unbound bands); 100 nM BATFx-JUNB, 1 uM dsDNA library, 50 mM K acetate, 20 mM Tris-acetate, 10 mM Mg acetate, 100 ug/ml BSA, pH 7.9, 10% glycerol, 30 min on ice; native 9% PAGE at 4 C; low values mean tight binding. Conditions: protein: recombinant;recombinant; tags: N-terminal mCherry-TEV, cleaved off;C-terminal 6His; copies: 1;1; dsDNA, one strand shown. In outline: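 The protein, at 100 nM, was incubated with 1 μM double-stranded degenerate DNA library for 30 min on ice in NEB Cutsmart buffer with 10% glycerol, then resolved by native 9% PAGE at 4 °C. Excised bound and unbound bands were PCR-barcoded and Illumina-sequenced, and each sequence's relative binding energy in kT is −ln of its bound/unbound read-count ratio.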
(Mobility shift assays separate free from complexed probe on a gel.)
“GATAGTCTCATTTTCACCCCGTGAAACTCAGTCATTGTTCCATTACAGTATCTGT”: the binding signal came out at 0.0164 kT.

For “GATAGTCTCATTTTCACCCCGTGAAATTGAGTCATTGTTCCATTACAGTATCTGT”, the binding signal is -1.45 kT.

For the sequence “GATAGTCTCATTTTCACCCCGTGAAATGAGGCATTTGTTCCATTACAGTATCTGT”, the binding signal was determined as 0.744 kT.

Regarding “GATAGTCTCATTTTCACCCCGTGAAATGAGTCTTTTGTTCCATTACAGTATCTGT”, the binding signal was found to be 0.768 kT.

Regarding “GATAGTCTCATTTTCACCCCGTGAAATGACGCATTTGTTCCATTACAGTATCTGT”, the binding signal is -0.479 kT.

On to “GATAGTCTCATTTTCACCCCGTGAAAATAAGTCATTGTTCCATTACAGTATCTGT”, for which the binding signal was -0.395 kT.

Turning to “GATAGTCTCATTTTCACCCCGTGAAATGAGTGACTTGTTCCATTACAGTATCTGT”, the binding signal came to 0.384 kT.

“GATAGTCTCATTTTCACCCCGTGAAATGGAGTCATTGTTCCATTACAGTATCTGT”: the binding signal was -0.305 kT.

On to “GATAGTCTCATTTTCACCCCGTGAAATGAGTCGGTTGTTCCATTACAGTATCTGT”, for which the binding signal is 0.619 kT.

For the sequence “GATAGTCTCATTTTCACCCCGTGAAATGACACAATTGTTCCATTACAGTATCTGT”, the binding signal is -0.063 kT.

With “GATAGTCTCATTTTCACCCCGTGAAATGAGTGAATTGTTCCATTACAGTATCTGT”, the binding signal is 0.58 kT.

Regarding “GATAGTCTCATTTTCACCCCGTGAAATGATGTCATTGTTCCATTACAGTATCTGT”, the binding signal is -1.63 kT.

With “GATAGTCTCATTTTCACCCCGTGAAATGACATCATTGTTCCATTACAGTATCTGT”, the binding signal is -1.1 kT.

For “GATAGTCTCATTTTCACCCCGTGAAATGACGTCCTTGTTCCATTACAGTATCTGT”, the binding signal was -0.0593 kT.

“GATAGTCTCATTTTCACCCCGTGAAAGGACGTCATTGTTCCATTACAGTATCTGT”: the binding signal is -0.474 kT.

“GATAGTCTCATTTTCACCCCGTGAAATGACGCACTTGTTCCATTACAGTATCTGT”: the binding signal is -0.203 kT.

On to “GATAGTCTCATTTTCACCCCGTGAAAAGAGTCATTTGTTCCATTACAGTATCTGT”, for which the binding signal worked out at 0.137 kT.

On to “GATAGTCTCATTTTCACCCCGTGAAATGACTCTGTTGTTCCATTACAGTATCTGT”, for which the binding signal came to 0.481 kT.

For “GATAGTCTCATTTTCACCCCGTGAAATGAGGCAGTTGTTCCATTACAGTATCTGT”, the binding signal came to 1.27 kT.

“GATAGTCTCATTTTCACCCCGTGAAAGTGTGTCATTGTTCCATTACAGTATCTGT”: the binding signal was -0.359 kT.

“GATAGTCTCATTTTCACCCCGTGAAATGGCTCATTTGTTCCATTACAGTATCTGT”: the binding signal is 0.838 kT.

With “GATAGTCTCATTTTCACCCCGTGAAATGACCTCATTGTTCCATTACAGTATCTGT”, the binding signal was -0.817 kT.

Turning to “GATAGTCTCATTTTCACCCCGTGAAATGACACAGTTGTTCCATTACAGTATCTGT”, the binding signal amounted to 0.492 kT.

With “GATAGTCTCATTTTCACCCCGTGAAACTGAGTCATTGTTCCATTACAGTATCTGT”, the binding signal is -1.63 kT.

For the sequence “GATAGTCTCATTTTCACCCCGTGAAATGAGTGATTTGTTCCATTACAGTATCTGT”, the binding signal is 0.444 kT.

On to “GATAGTCTCATTTTCACCCCGTGAAATGACGTCATTGTTCCATTACAGTATCTGT”, for which the binding signal was -1.75 kT.

With “GATAGTCTCATTTTCACCCCGTGAAATGGCGTCATTGTTCCATTACAGTATCTGT”, the binding signal is -1.11 kT.

With “GATAGTCTCATTTTCACCCCGTGAAATTAAGTCATTGTTCCATTACAGTATCTGT”, the binding signal is -0.719 kT.

As for “GATAGTCTCATTTTCACCCCGTGAAATGACGACATTGTTCCATTACAGTATCTGT”, the binding signal was -0.606 kT.

In the case of “GATAGTCTCATTTTCACCCCGTGAAATGACTGAGTTGTTCCATTACAGTATCTGT”, the binding signal came out at 0.26 kT.

In the case of “GATAGTCTCATTTTCACCCCGTGAAAGTAAGTCATTGTTCCATTACAGTATCTGT”, the binding signal is -0.041 kT.

“GATAGTCTCATTTTCACCCCGTGAAAATGTGTCATTGTTCCATTACAGTATCTGT”: the binding signal is -0.757 kT.

For the sequence “GATAGTCTCATTTTCACCCCGTGAAATTGCGTCATTGTTCCATTACAGTATCTGT”, the binding signal is -1.72 kT.
